Most compounds without a hit are left out; they make up all but 3.7% or so of the library.
NTMT1 inhibitor: Primary qHTS for Inhibitors of N-terminal methyltransferase 1 (NTMT1): MTaseGlo Assay; N-terminal Xaa-Pro-Lys N-methyltransferase 1 (Homo sapiens), Q9BV86; NTMT1 MTase-Glo SAH luminescence, purified enzyme; Potency, µM (top dose mostly 114 µM), without a hit: at the top dose activity change, negative = inhibition, most hits filed as inhibitors; hit rate 2.5% among 59,000;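 further: potency means the concentration at half of the fitted maximal effect; plate controls were DMSO vehicle for no effect and no enzyme for full effect; nearly all actives have a fitted effect of over 65% in size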
Target sequence (Q9BV86 whole entry, looked up): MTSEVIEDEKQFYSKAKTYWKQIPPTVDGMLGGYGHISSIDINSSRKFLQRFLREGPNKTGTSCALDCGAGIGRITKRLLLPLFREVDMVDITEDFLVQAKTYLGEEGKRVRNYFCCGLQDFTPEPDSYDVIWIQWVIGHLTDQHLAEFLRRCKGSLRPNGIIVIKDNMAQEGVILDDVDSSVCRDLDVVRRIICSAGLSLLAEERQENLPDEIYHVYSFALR
GALK inh: qHTS Assay for Inhibitors of Human Galactokinase (GALK): NCGC Sytravon Library Screen; P51570; recombinant GALK, Kinase-Glo ATP luminescence, 1 h; Potency, µM (series often up to 57.5 µM), for the others: at the highest dose activity, negative = inhibition, actives largely listed as inhibitors; 44,000 tested, under 10 active; AID 1347072, 2019;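 further: plate controls were full GALK reaction for no effect and reaction lacking GALK for full effect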
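5 nM GALK with 35 µM ATP and 100 µM galactose in HEPES pH 8.0, MgCl2, NaCl, DTT, BSA; 1 h RT reaction, remaining ATP detected by Kinase-Glo Plus luminescence after 10 min; qHTS concentration series.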
GPR32 ag: qHTS for Agonists of Human Resolvin D1 Receptor DRV1; CHO-K1 GPR32 beta-arrestin PathHunter luminescence, 90 min; zero percent set by DMSO-only wells; activation, % at 76.9 µM; AID 1346428, 2018; hit rate 2.5% among 48,000; Probable G-protein coupled receptor 32 (Homo sapiens), O75388;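 active means activation of at least 60% and not above a set upper limit, about 1 call in 100 departs from these limits; inconclusive means activation of 40% to 60%, or above that upper limit; inactive means activation under 40%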; further: 0% is about no effect
Target sequence (O75388 whole entry, looked up): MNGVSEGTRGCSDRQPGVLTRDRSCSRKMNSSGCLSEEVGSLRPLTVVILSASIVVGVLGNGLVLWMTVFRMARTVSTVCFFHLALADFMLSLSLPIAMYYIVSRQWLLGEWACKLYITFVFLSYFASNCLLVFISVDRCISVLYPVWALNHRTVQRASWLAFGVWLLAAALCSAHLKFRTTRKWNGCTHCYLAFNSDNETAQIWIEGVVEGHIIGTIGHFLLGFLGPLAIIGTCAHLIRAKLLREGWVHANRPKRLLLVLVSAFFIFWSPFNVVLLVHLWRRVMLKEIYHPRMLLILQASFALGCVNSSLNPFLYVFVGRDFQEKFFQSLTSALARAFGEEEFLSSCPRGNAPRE
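PathHunter enzyme-fragment complementation, CHO-K1 GPR32 stable line; 2,500 cells/well, overnight attach; cpd 90 min 37 °C 5% CO2; detection reagent 1 h RT; chemiluminescence. DMSO = EC0.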
TSG101-PTAP inh: qHTS Validation Assay for Inhibitors of HIV-1 Budding by Blocking the Interaction of PTAP/TSG101: Sytravon Library Screen. AID 1347069, 2019. Fluorescence polarization, FITC-PTAP peptide/Tsg101, 20 min. Potency, µM (top dose mostly 115 µM), hits mostly inhibitors. Tumor susceptibility gene 101 protein (Homo sapiens), Q99816. 44,000 tested, under 10 active; further: potency means the concentration at half of the fitted maximal effect; 0% is about no effect
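The Tsg101 binding domain, at 10 uM final, is mixed with compound and a FITC peptide bearing the PTAP motif (50 nM final). After 20 min at r.t., polarization is measured; actives defined by CRC class, efficacy cut-off 60% inhibition.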
FH mod: Identification of activators of human fumarate hydratase by quantitative high-throughput screening. Fumarate hydratase, mitochondrial (Homo sapiens), P07954. FH coupled MDH/diaphorase resazurin fluorescence, 15 min. Potency, µM (top dose mostly 79.9 µM), for the others: at the highest dose activity change, negative = inhibition, usual class: inhibitors. hit rate 0.22% among 54,000. AID 1347055, 2019; further: potency means the concentration at half of the fitted maximal effect; on the % scale 0 is the no-effect control and ±100 the full control effect; the screen sought activators but most active calls are inhibition curves; nearly all actives have a fitted effect of over 45% in size
B2AR arrestin ag: qHTS assay of beta-arrestin-biased ligands of beta2-adrenergic receptor: NCGC Sytravon Library Screen; 44,000 tested, under 10 active; Potency, µM (doses to about 46.1 µM), hits mostly activators; HTLA Tango cells, beta-arrestin recruitment, luciferase luminescence, 18 h; Beta-2 adrenergic receptor (Homo sapiens), P07550; AID 1347077, 2019;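 further: potency means the concentration at half of the fitted maximal effect; 0% = DMSO and full agonism = EC100 isoproterenol or metaproterenol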
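Tango cells (recombinant beta2-AR, beta-arrestin, tTA-driven luciferase), 1500/well in DMEM 1% FBS, treated 18 h at 37 °C with compounds up to 46 µM; luciferin mix added, luminescence read after 15 min; %activity curves fitted and curve-classed.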
Starred values were filed as active, the others as inactive; i = inactive; u = inconclusive; x = no result shown; ! = not confirmed by another sample; [ ] = another dose, or the depositor's remark. Unless noted, the call rests on the fitted dose curve; in most records, active means well fitted curve in the direction sought with a large enough effect; inconclusive means small, poorly fitted or top-dose-only effect, or another doubt; inactive means no such curve, though single readings can be large; an effect the other way counts as inactive or inconclusive.

SMILES | NTMT1 inhibitor | GALK inh | GPR32 ag | TSG101-PTAP inh | FH mod | B2AR arrestin ag
COc1ccc(NC(=O)c2ccco2)cc1NC(=O)COc1cc(C)cc(C)c1 | 16% | 2% | 12 | i | 0% | i
O=c1sn(-c2cccc3ccccc23)c(=O)n1Cc1ccccc1 | 13µM* | x | x | x | 5% | x
CC(CCC1C(C(=O)O)=CC(=O)CC1(C)C)O[C@@H]1O[C@H](CO)[C@@H](O)[C@H](O)[C@H]1O (some centres undefined) | u | x | x | x | 0%[53.3 µM] | x
COc1cccc(-c2nc(SCC(=O)Nc3ccc4c(c3)OCCO4)c(-c3ccccc3)[nH]2)c1 | 0% | -7% | -21 | i | 40µM* | i
CCCCc1ccc(NC(=O)COc2cccc3c(=O)n(C)ccc23)cc1 | 1% | -11% | 60* | i | 15% | i
COc1cc(OC)cc(C(=O)Nc2cccc(-c3cn4cccnc4n3)c2)c1 | -1% | 3% | u | i | -1% | i
Cc1ccc(C)n1-c1cccc(C(=O)O)c1 | 2.2µM* | x | x | x | x | x
COc1ccc(CC(NC(C)=O)C(=O)O)cc1 (centres undefined) | u | x | x | x | -2% | x
CCN(CC)C(=O)Cc1csc(NS(=O)(=O)c2cccc(Cl)c2C)n1 | 3% | x | x | x | x | x
Cn1cc(C(=O)N2CCN(c3cccc(C(F)(F)F)c3)CC2)c2c3ccccc3n(C)c2c1=O | 8% | -6% | 118* | i | u | i
CCOCCCNc1ncnc2c1cnn2-c1ccc(C)c(C)c1 | u | -2% | 89* | i | -5% | i
CC(C)c1ccc(C2=CC(c3cccc(Cl)c3)n3ncnc3N2)cc1 (centres undefined) | 6% | 1% | 74* | i | -5% | i
O=C(CSc1nc2cc3ccccc3cc2[nH]1)Nc1cccc(C(F)(F)F)c1 | 11% | 3% | 94* | i | -12% | i
COc1ccc(CCNC(=O)Cn2nc(-c3ccc(C)cc3)ccc2=O)cc1OC | -5% | x | x | x | x | x
N[C@H]1CCN(c2cnc3c(O)ccc(C(=O)O)c3c2)C1 | -4% | x | x | x | x | x
CC(C)c1ccc(C2=CC(c3cccc(Cl)c3)n3c(nc4ccccc43)N2)cc1 (centres undefined) | 3% | -1% | 47 | i | 1% | i
Nc1ncnc2c1ncn2[C@@H]1O[C@H](CO)[C@@H](O)[C@H]1O | 50µM*! | x | 4 | x | 0%[53.3 µM] | x
CCc1ccc(NC(=O)Cn2nc(C(F)(F)F)c3c2CCCC3)cc1 | 3% | 2% | 7 | i | -3% | i
Nc1ncnc2c([C@@H]3N[C@H](CO)[C@@H](O)[C@H]3O)c[nH]c12 | 1%[57.5 µM] | x | x | x | u | x
CCCCCc1ccc(/C=C/[C@H](O)[C@@H](CO)NC)cc1 | 9% | x | x | x | -2% | x
COc1ccc(C(=O)Nc2ccc(N3CCN(c4ccccc4)CC3)c(C(=O)O)c2)cc1 | 18% | -6% | 4 | i | -14% | i
CC(C)(O)CNc1nc(Nc2ccnc(C(F)(F)F)c2)nc(-c2cccc(C(F)(F)F)n2)n1 | u | x | x | x | 4%[53.3 µM] | x
Fc1ccc(-n2ncc3c(NC4CCCCCC4)ncnc32)cc1 | -14% | -1% | 80* | i | -35% | i
CC1CCN(c2ccc(NC(=O)c3cccc(Cl)c3)cc2C(=O)O)CC1 | 45µM* | 3% | 2 | i | -14% | i
Cc1cccc(N2CCN(C(=O)Nc3ccc(F)cc3)CC2C)c1 (centres undefined) | 7% | -1% | 63* | i | -9% | i
SMILES | NTMT1 inhibitor | GALK inh | GPR32 ag | TSG101-PTAP inh | FH mod | B2AR arrestin ag
O=C1c2ccccc2-c2nc3nnnn3nc21 (tested in a mixture with another compound) | u | x | x | x | 0.89µM* | x
CC(C)C1=CCC(C)(O)C(OC2OC(CO)C(O)C(O)C2O)C1 (centres undefined) | -1%[29.8 µM] | x | x | x | -8%[53.3 µM] | x
OCC(O)CCO/N=C1/C(c2c(O)[nH]c3ccccc23)=Nc2ccccc21 (centres undefined) | u | x | x | x | -4% | x
Nc1c(C(=O)Nc2ccccc2F)sc2nc3c(cc12)CCCCCC3 | 7% | -13% | 72* | i | -3% | i
COc1ccc2cc3cc(C(=O)Nc4ccccc4C)oc3nc2c1 | 0% | 1% | 98* | i | -2% | i
Cc1cc(C)cc(NC(=O)C(=O)NCCc2sc(-c3cccc(F)c3)nc2C)c1 | -5% | 3% | 3 | i | -22% | i
COc1ccc(CC(=O)Nc2ccc3nc(Nc4ccc(OC)cc4)cc(C)c3c2)cc1 | 11% | -3% | 12 | i | -12% | i
COc1ccc(NC(=O)CSc2nc3c(oc4ccccc43)c(=O)n2Cc2ccco2)cc1Cl | -5% | 5% | -3 | i | -1% | i
CSc1nn(Cc2cccc(F)c2)c(N(C(C)=O)C(C)=O)c1S(=O)(=O)c1ccccc1 | 17% | -4% | 83* | i | -20% | i
O=C(O)CC1(O)C(=O)Nc2ccccc21 (centres undefined) | u | x | x | x | -19% | x
Cc1c(Cl)cccc1NC(=O)c1cc(-c2cccs2)on1 | -8% | -1% | 91* | i | -2% | i
Cc1ccc(C)c(NC(=O)Cn2c(=O)oc3cc(S(=O)(=O)NCc4ccccc4)ccc32)c1 | 11% | -13% | 72* | i | -2% | i
O=C([C@H](Cc1ccc(O[S+](=O)([O-])c2cccc3cccnc23)cc1)N[S+](=O)([O-])c1cccnc1)N1CCN(c2ccccc2)CC1 | 6% | x | x | x | x | x
O=C1c2c(O)ccc(O)c2C(=O)c2c(NCCNCCO)ccc(NCCNCCO)c21 | 28µM*! | x | -34 | x | u | x
COc1ccc(S(=O)(=O)NCc2ccc(C(=O)NCCc3ccc(Cl)cn3)cc2)cc1 | 3% | x | x | x | x | x
O=C(Nc1cccc(Cl)c1)C1CCN(S(=O)(=O)Cc2ccccc2)CC1 | x | -12% | 115* | i | x | i
FC(F)(F)c1cccc(-c2ccc(CNc3nc(-c4ccccc4C(F)(F)F)nc4ccccc34)cc2)c1 | 19% | x | x | x | x | x
O=S(=O)(Nc1ccc(S(=O)(=O)Nc2nccs2)cc1)c1ccc2ccccc2c1 | 10% | x | x | x | x | x
Nc1nc(OC(c2ccc(-c3cccc(F)c3)cc2)C(F)(F)F)cc(-c2ccc(C[C@H](N)C(=O)O)cc2)n1 (some centres undefined) | 12% | x | x | x | x | x
CC(C)c1ccccc1NC(=O)CSc1nnc(COc2ccccc2)o1 | -7% | 4% | 12 | i | -30% | i
CCC(=O)N1CCOc2c(cc(-c3cc(OC)cc(OC)c3)cc2C(=O)N[C@H]2CCCN(C)C2)C1 | -17% | x | x | x | x | x

Bioassay records deposited in PubChem by National Center for Advancing Translational Sciences (NCATS).
